# Several values for one entry are separate records, joined by “and”; a condition that tells them apart may be missing. Identical values can stand only once. Inconclusive results are not listed. Activity calls are given as the source filed them. Unless noted, cut-off not given; nearly all actives show AC50 up to about 30 µM.
# Assays:
# [1] = growth inhibition of DIPG glioma cells, dose response, cell-based, JHH-DIPG-1, MIPE4.0, CellTiter-Glo, qHTS (AID 1347062; cut-off not given, nearly all actives have AC50 up to about 27 µM;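 on AC50: cells exposed to compound for two days before readout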); details: JHH-DIPG-1 viability, CellTiter-Glo ATP luminescence
# [2] = growth inhibition of DIPG glioma cells, dose response, cell-based, SU-DIPG-IV, MIPE4.0, CellTiter-Glo, qHTS (AID 1347063); details: SU-DIPG-IV viability, CellTiter-Glo ATP luminescence;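 further: compound exposure lasted 48 hours before the viability readout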
# [3] = SU-DIPG-VI glioma cell viability, MIPE4.0 library, CellTiter-Glo luminescence, qHTS (AID 1347066); details: CellTiter-Glo ATP luminescence;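 further: cells exposed to compound for 48 hours before readout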
# [4] = JHH-DIPG-1 glioma cell viability, MIPE5.0 library, CellTiter-Glo luminescence, qHTS (AID 1347067; cut-off not given, nearly all actives have AC50 up to about 26 µM;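 further: cells exposed to compound for 48 hours before readout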); details: JHH-DIPG-1 glioma viability, CellTiter-Glo ATP luminescence
# [5] = SU-DIPG-XXV glioma cell viability, MIPE5.0 library, qHTS (AID 1347068; cut-off not given, nearly all actives have IC50 up to about 30 µM;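 on IC50: cells exposed to compound for 48 hours before viability readout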)
# [6] = growth inhibition of DIPG glioma cells, dose response, cell-based, SU-DIPG-XIII, MIPE5.0, CellTiter-Glo, qHTS (AID 1347064; cut-off not given, nearly all actives have AC50 up to about 23 µM;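 on AC50: cells exposed to compound for 48 hours before the viability read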); details: SU-DIPG-XIII viability, CellTiter-Glo ATP luminescence
# [7] = viability loss in pontine glioma line – cell-based, SU-DIPG-XXV, MIPE5.0, CellTiter-Glo, qHTS, dose response (AID 1347065; cut-off not given, nearly all actives have AC50 up to about 26 µM;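 further: cells exposed to compound for 48 hours before ATP readout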); details: CellTiter-Glo ATP luminescence
# [8] = sensitizers of A549 cells to miR-34 induction, primary screen, imaging, A549 dox-inducible miR-34, nuclei and caspase counts (AID 1347080;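 active means compounds whose cell count with miR-34 switched on is under 0.7 times the count with it off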); details: A549 miR-34 inducible, Hoechst nuclei count, 48 h
# [9] = survival rescue of mitochondrial mutant cells in low glucose, primary screen, MELAS cybrids, Rieske KO mouse fibroblasts, CellTiter-Glo (AID 1508586;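 active means mean z-score across replicates of 1.96 or higher in either the MELAS or the Rieske mutant cell line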;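 further: z relative to plate mean and SD of compound and empty wells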)
# [10] = LFS_MB_P medulloblastoma growth inhibition, cell-based, chromothripsis tumors, cisplatin or BGB combos (AID 1671449; in the data active means inhibition above about 80%;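 further: cells exposed for 96 hours; 0% = vehicle DMSO and 100% = killing by high DMSO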); details: LFS_MB_P medulloblastoma cells
# [11] = HDN33 neuroblastoma growth inhibition, cell-based, chromothripsis tumors, cisplatin or BGB combos (AID 1671450; in the data active means inhibition above about 80%;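 further: cells exposed to compound for four days; 0% = vehicle DMSO and 100% = cell killing by high DMSO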); details: HDN33 neuroblastoma cells, stronger effect = higher value
# [12] = ICB984 medulloblastoma cell growth inhibition, synergistic combos for chromothripsis tumors, cisplatin or BGB combos (AID 1671451; call rule not given here;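 further: cells exposed for 96 hours before readout; 0% = vehicle DMSO and 100% = killing by high DMSO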); details: ICB984 medulloblastoma cells, drug combinations, stronger effect = higher value
# [13] = HTB85 osteosarcoma cell growth inhibition, synergistic combos for chromothripsis tumors, BGB or cisplatin IC20 combos (AID 1671453; in the data active means inhibition above about 80%;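 further: cells exposed for 96 hours before readout; 0% = vehicle DMSO and 100% = high DMSO killing control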); details: HTB85 osteosarcoma cells, drug combinations, stronger effect = higher value
# [14] = MDA-MB-436 breast carcinoma cell growth inhibition, synergistic combos for chromothripsis tumors, BGB or cisplatin combos (AID 1671458; call rule not given here;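 further: cells exposed for 96 hours; 0% = vehicle DMSO and 100% = killing by high DMSO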); details: MDA-MB-436 breast carcinoma growth inhibition, drug combinations, stronger effect = higher value
# [15] = growth inhibition of BT084 medulloblastoma cells, cell-based, ICGC_MB145, cisplatin and BGB IC40 combos (AID 1671461; in the data active means inhibition above about 80%;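 further: cells exposed to drugs for 96 hours; 0% = vehicle DMSO and 100% = high DMSO full killing control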); details: drug combinations, stronger effect = higher value
# [16] = growth inhibition of RCMB18 medulloblastoma cells, cell-based, cisplatin and BGB IC40 combos (AID 1671462; in the data active means inhibition above about 80%;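 further: cells exposed to compound for four days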); details: stronger effect = higher value
# [17] = growth inhibition of CRL1545 osteosarcoma cells, cell-based, cisplatin and BGB IC20 combos (AID 1671464; in the data active means inhibition above about 80%;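 further: cells exposed to compound for 96 hours before readout; 0% = vehicle DMSO and 100% = high DMSO killing control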); details: stronger effect = higher value
# [18] = modifiers of HSF1 nuclear foci, imaging, Selleck Cancer Library (AID 1347162; in the data active means plate-normalised HSF1 focus index below about 0.46); details: human cells, at 10 µM; SSMD: measured here: HSF1 foci SSMD mean; cell count: measured here: cell number; plate-normalised HSF1 focus index: stronger effect = lower value
# [19] = stronger effect = lower value, cell number ratio, induced over uninduced
# [20] = measured here: relative caspase fold change +Dox/-Dox
# [21] = measured here: total cells with miR-34 induction, stronger effect = lower value
# [22] = measured here: total cells without miR-34 induction
# [23] = MELAS cybrid survival, CellTiter-Glo 48 h, stronger effect = higher value
# [24] = Rieske KO mouse fibroblast survival, CellTiter-Glo 72 h
# [25] = measured here: with BGB IC20 combination, at 0.5 µM
# [26] = measured here: with cisplatin IC20 combination, at 0.5 µM
compound,measurement,setting,value
CC/C=C\C[C@H]1C(=O)CC[C@@H]1CC(=O)OC,outcome,[1],inactive
same,outcome,[2],inactive
same,outcome,[3],inactive
CC(=O)Nc1sc2c(c1-c1nc3ccccc3s1)CNC2,AC50,[1],23.5 µM (active)
same,AC50,[2],20.9 µM (active)
same,outcome,[3],inactive
Cc1ccccc1C(C(=O)NC1CCCCC1)N(C(=O)CNc1ccc(C#N)cc1)c1cccc(F)c1 (stereo not drawn),outcome,[1],inactive
same,outcome,[2],inactive
same,outcome,[3],inactive
same,outcome,[4],inactive
same,outcome,[5],inactive
CC(=O)N(C)C1(c2ccccc2)CCN(CCC[C@]2(c3ccc(Cl)c(Cl)c3)CCCN(C(=O)c3ccccc3)C2)CC1,AC50,[1],29.6 µM (active)
same,AC50,[2],26.4 µM (active)
same,AC50,[3],33.2 µM (active)
CC(C)(C)NC(=O)Nc1cccc(Nc2ncc(F)c(NC(C)(C)CO)n2)c1,outcome,[1],inactive
same,outcome,[6],inactive
same,AC50,[7],4.68 µM (active)
same,outcome,[3],inactive
O=c1[nH]c(=O)n([C@H]2C[C@H](O)[C@@H](CO)O2)cc1/C=C/Br,outcome,[1],inactive
same,outcome,[2],inactive
same,outcome,[3],inactive
CCc1nc(-c2cccc(C)c2)c(-c2ccnc(NC(=O)c3ccccc3)c2)s1,outcome,[1],inactive
same,outcome,[2],inactive
same,fold change,[8]; [19],0.974 (inactive)
same,fold change,[8]; [20],0.928
same,cell count,[8]; [21],5690
same,cell count,[8]; [22],5840
same,z-score,[9]; [23],0.655 (inactive)
same,z-score,[9]; [24],0.137
COc1ccc(C(=O)CC2(O)C(=O)Nc3c(Cl)ccc(Cl)c32)cc1 (stereo not drawn),AC50,[1],6.62 µM (active)
same,AC50,[6],11.8 µM (active)
same,AC50,[7],4.17 µM (active)
same,outcome,[3],inactive
same,AC50,[4],2.63 µM (active)
same,inhibition,"[10]; at 0.5 µM, stronger effect = higher value",-20.8% (inactive)
same,inhibition,"[10]; measured here: combination with BGB IC20, at 0.005 µM",-14.2%
same,inhibition,"[10]; measured here: combination with BGB IC40, at 0.005 µM",-20.5%
same,inhibition,"[10]; measured here: combination with BGB IC40, at 0.05 µM",-14.8%
same,inhibition,"[10]; measured here: combination with cisplatin, at 0.5 µM, stronger effect = higher value",-51.4%
same,inhibition,"[10]; measured here: combination with cisplatin, at 5 µM, stronger effect = higher value",10.7%
same,inhibition,"[11]; BGB combo, at 5 µM",63.6%
same,inhibition,[11]; at 0.5 µM,28.4% (inactive)
same,inhibition,"[11]; cisplatin combo, at 5 µM",59.7%
same,inhibition,[11]; [25],21.3%
same,inhibition,[11]; [26],16%
same,inhibition,"[11]; single agent, at 5 µM",93.1%
same,inhibition,"[12]; BGB IC20 combo, at 0.005 µM",-4.85%
same,inhibition,"[12]; BGB IC40 combo, at 0.005 µM",-25.9%
same,inhibition,"[12]; BGB IC40 combo, at 0.05 µM",11.3%
same,inhibition,[12]; at 0.5 µM,-24.6% (inactive)
same,inhibition,"[12]; cisplatin combo, at 0.05 µM",8.85%
same,inhibition,"[12]; cisplatin combo, at 0.5 µM",-32.2%
same,inhibition,"[12]; cisplatin combo, at 5 µM",-25.3%
same,inhibition,"[12]; measured here: 5 uM single agent, at 5 µM",-28.8%
same,inhibition,[13]; at 0.5 µM,33.2% (inactive)
same,inhibition,"[13]; measured here: with BGB IC20, at 0.5 µM",33.1%
same,inhibition,"[13]; measured here: with BGB IC20, at 5 µM",64.4%
same,inhibition,"[13]; measured here: with cisplatin IC20, at 0.5 µM",11.7%
same,inhibition,"[13]; measured here: with cisplatin IC20, at 5 µM",63.8%
same,inhibition,"[13]; single agent, at 5 µM",88.4%
same,inhibition,[14]; at 0.5 µM,2.68% (inactive)
same,inhibition,"[14]; measured here: BGB combination, at 0.5 µM",-5.4%
same,inhibition,"[14]; measured here: BGB combination, at 5 µM",40.2%
same,inhibition,"[14]; measured here: cisplatin combination, at 0.5 µM",-2.19%
same,inhibition,"[14]; measured here: cisplatin combination, at 5 µM",64.3%
same,inhibition,[15]; at 0.5 µM,-18.2% (inactive)
same,inhibition,"[15]; cisplatin combination, at 0.5 µM",1.77%
same,inhibition,"[15]; cisplatin combination, at 5 µM",10.6%
same,inhibition,"[15]; measured here: BGB IC40 combination 0.05 uM, at 0.05 µM",2.03%
same,inhibition,"[15]; single agent, at 5 µM",40.8%
same,inhibition,[16]; at 0.5 µM,-4.73% (inactive)
same,inhibition,"[16]; cisplatin combo, at 5 µM",26.4%
same,inhibition,"[16]; measured here: BGB IC40 combination, at 0.05 µM",-41.1%
same,inhibition,"[16]; measured here: combination with cisplatin, at 0.5 µM",6.7%
same,inhibition,"[16]; single agent, at 5 µM",24.9%
same,inhibition,[17]; at 0.5 µM,0.14% (inactive)
same,inhibition,[17]; [25],16.2%
same,inhibition,[17]; [26],-10.3%
same,inhibition,"[17]; single agent, at 0.05 µM",-6.9%
same,inhibition,"[17]; single agent, at 5 µM",77.7%
CC(O)[C@@H]1NC(=O)[C@H](CCCCN)NC(=O)[C@@H](Cc2c[nH]c3ccccc23)NC(=O)[C@H](Cc2ccccc2)NC(=O)[C@@H](NC(=O)[C@H](N)Cc2ccccc2)CSSC[C@@H](C(=O)N[C@H](CO)[C@@H](C)O)NC1=O (stereo partly drawn),outcome,[1],inactive
same,outcome,[2],inactive
same,outcome,[3],inactive
COc1ccc2c(Oc3ccc(NC(=O)c4c(C)n(CC(C)(C)O)n(-c5ccccc5)c4=O)cc3F)ccnc2c1,outcome,[1],inactive
same,outcome,[6],inactive
same,AC50,[7],20.9 µM (active)
same,outcome,[3],inactive
same,AC50,[4],20.9 µM (active)
same,outcome,[5],inactive
Fc1ccc(CNc2ncnc3ccc(F)cc23)cc1,outcome,[1],inactive
same,outcome,[6],inactive
same,outcome,[5],inactive
CC(C)(C)[C@H](NC(=O)c1ccc(N)c(Cl)c1)C(=O)N1CCC[C@H]1C(=O)N[C@H](C#N)CC(=O)O,outcome,[1],inactive
same,outcome,[2],inactive
same,outcome,[3],inactive
Nc1nc(N)c(N=O)c(OCC2CCCCC2)n1,AC50,[1],14.8 µM (active)
same,AC50,[2],4.69 µM (active)
same,AC50,[3],14.8 µM (active)
same,IC50,[5],14.8 µM (active)
same,fold change,[8]; [19],0.992 (inactive) and 0.824 (inactive)
same,fold change,[8]; [20],0.923 and 0.352
same,cell count,[8]; [21],8650 and 6730
same,cell count,[8]; [22],8720 and 8160
same,SSMD,[18],2.32
same,cell count,[18],6960
same,plate-normalised HSF1 focus index,[18],1.14 (inactive)
same,z-score,[9]; [23],-0.213 (inactive)
same,z-score,[9]; [24],-2.45
COc1cc(OC)cc(-c2ccc3ncc4ccc(=O)n(-c5ccc(N6CCNCC6)c(C(F)(F)F)c5)c4c3c2)c1,AC50,[1],16.6 µM (active)
same,AC50,[2],2.64 µM (active)
same,AC50,[3],13.2 µM (active)
CC(=O)NCCC(=O)N[C@@H](CCC(N)=O)C(=O)N[C@@H](CO)C(=O)N[C@@H](CCC(N)=O)C(=O)N[C@@H](CCC(N)=O)C(=O)N[C@H](C(=O)N[C@@H](Cc1ccccc1)C(=O)N[C@]1(C)CCCCCC/C=C\CCC[C@@](C)(C(=O)N[C@@H](CCC(N)=O)C(=O)N[C@@H](CC(N)=O)C(N)=O)NC(=O)[C@H](CC(C)C)NC(=O)[C@H](CC(C)C)NC(=O)[C@@H](CCCNC(=N)N)NC(=O)[C@H](Cc2c[nH]c3ccccc23)NC(=O)[C@H](CC(C)C)NC(=O)[C@H](CC(N)=O)NC1=O)[C@H](C)O,outcome,[1],inactive
same,outcome,[7],inactive
same,outcome,[4],inactive
same,outcome,[5],inactive
COc1cc2c(cc1Cc1cccc(Cl)c1F)c(=O)c(C(=O)O)cn2[C@H](CO)C(C)C,outcome,[1],inactive
same,AC50,[3],20.9 µM (active)
same,AC50,[4],26.3 µM (active)

# Reference: PubChem BioAssay
